From PubChem
CYP2C19 inhib: blockers of cytochrome P450 2C19 activity – biochemical, luminescence, ADME assay, primary screen; P33261; CYP2C19 Supersomes, luciferin-H EGE luminescence, 30 min; inhibition, % at 5 µM; hit rate 21% among 96,000; AID 778, 2007;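 active = CYP2C19 inhibition above a set limit at 5 µM in the primary screen, cut at about 50% in these data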;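 also: plate controls were negative control wells for no effect and 2.5 mM tranylcypromine positive control for full effect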
CYP2C9 activ: human CYP2C9 activators, primary screen, biochemical, luminescence; recombinant CYP2C9, luciferin-H conversion; active compounds read high; factor 1 = untreated enzyme, 0 = blocked; Cytochrome P450 2C9 (Homo sapiens), P11712; hit rate 1.4% among 96,000; activation factor at 5 µM;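 active = activation factor of 2 or more for CYP2C9 at a 5 µM dose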;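 also: 0 = sulfaphenazole-blocked wells and 1 = vehicle-only wells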
CYP2C19 act: human CYP2C19 activators, primary screen, biochemical, luminescence; recombinant CYP2C19, luciferin-H EGE luminescence; active compounds read high; 0 = fully inhibited enzyme, 1 = untreated enzyme; activation factor at 5 µM; Cytochrome P450 2C19 (Homo sapiens), P33261; 96,000 tested, under 10 active;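 active = activation factor of at least 2 at 5 µM in the primary screen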;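 also: 0 = wells with 2.5 mM tranylcypromine and 1 = vehicle-only wells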
CD11b adhes inh: inhibitors of CD11b/CD18 adhesion to fibrinogen, primary screen, K562 cells, luminescence | Integrin beta-2 (Homo sapiens) + Integrin alpha-M (Homo sapiens), P05107+P11215 | ATPlite luminescence; Mn2+ added to activate the integrin | inhibition, % at 10 µM | hit rate 0.54% among 93,000;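 active = primary inhibition of 50% or more at 10 µM, then 40% or more on retest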
Target sequence (P05107 whole entry, looked up, other chains not shown): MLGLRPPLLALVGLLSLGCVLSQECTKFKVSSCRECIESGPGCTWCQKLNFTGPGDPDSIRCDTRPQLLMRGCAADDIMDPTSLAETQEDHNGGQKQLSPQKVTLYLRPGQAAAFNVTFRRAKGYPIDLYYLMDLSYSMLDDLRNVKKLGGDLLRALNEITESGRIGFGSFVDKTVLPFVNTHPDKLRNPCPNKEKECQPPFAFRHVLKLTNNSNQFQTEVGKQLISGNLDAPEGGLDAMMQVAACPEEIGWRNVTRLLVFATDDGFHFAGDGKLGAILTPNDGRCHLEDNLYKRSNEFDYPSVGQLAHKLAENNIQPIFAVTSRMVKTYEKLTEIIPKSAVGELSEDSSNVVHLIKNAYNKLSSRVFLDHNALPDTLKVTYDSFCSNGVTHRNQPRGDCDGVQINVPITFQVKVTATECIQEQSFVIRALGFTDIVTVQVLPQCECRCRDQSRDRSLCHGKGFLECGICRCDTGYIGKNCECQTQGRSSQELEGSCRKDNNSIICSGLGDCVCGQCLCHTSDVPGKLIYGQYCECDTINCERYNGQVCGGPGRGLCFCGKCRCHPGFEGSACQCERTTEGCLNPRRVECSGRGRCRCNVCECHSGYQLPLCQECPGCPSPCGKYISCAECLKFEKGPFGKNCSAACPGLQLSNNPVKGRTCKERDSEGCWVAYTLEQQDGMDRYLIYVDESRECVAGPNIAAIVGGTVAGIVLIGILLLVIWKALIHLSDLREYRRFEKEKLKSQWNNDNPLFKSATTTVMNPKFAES
CYP2C9 inhib: blockers of cytochrome P450 2C9 activity – biochemical, luminescence, ADME assay, primary screen. CYP2C9 Supersomes, luciferin-H conversion. hit rate 20% among 96,000. AID 777, 2007. inhibition, % at 5 µM;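 active = blocking of liver enzyme CYP2C9 beyond about 50% at 5 µM, limit read from the data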
CD11b adhes enh: enhancers of CD11b/CD18 adhesion to fibrinogen, primary screen, K562 cells, luminescence; ATPlite luminescence; activation, % at 10 µM; hit rate 0.07% among 93,000;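 active = 10 µM primary screen giving 50% or more activity, confirmed by 40% or more on retest at that dose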
The depositor's hits bear a star; · = no result given. Rows were chosen to be rich in hits. Some 28% of all compounds tested hit in one or more screens of this group.

SMILES | CYP2C19 inhib | CYP2C9 activ | CYP2C19 act | CD11b adhes inh | CYP2C9 inhib | CD11b adhes enh
CCCCNC(=O)CSc1nnc(-c2c[nH]c3ccccc23)n1CC1CCCO1 (stereo unspecified) | 52.6* | 0.6 | 0.5 | 0.7 | 44.2 | 5.5
CN1CCN(NC(=O)c2cc([N+](=O)[O-])cc([N+](=O)[O-])c2)CC1 | -4.9 | 1 | 1 | 22.4 | 1.8 | -4.4
Cc1ccc(-c2nn(-c3cc(Cl)ccc3[N+](=O)[O-])c(=O)c3ccccc23)cc1C | 23.5 | 0.7 | 0.8 | · | 32.6 | ·
COc1ccc(C(=O)c2sc(NC(C)C)nc2N)cc1OC | 86.3* | 0.9 | 0.1 | -2.6 | 7.7 | -0.7
COC(=O)c1sccc1-c1ccc(/C=N/OC(=O)c2ccccc2)o1 | 4.7 | 0.8 | 1 | · | 18.3 | ·
O=C(Cn1c(C(F)(F)F)nc2ccccc21)c1ccccc1 | 53.1* | 0.6 | 0.5 | 0.2 | 39.3 | -3.5
COC(=O)[C@@H](NC(=O)Nc1cccc(OC)c1)C(C)C | -7.9 | 1.1 | 1.1 | · | -6.4 | ·
O=S(=O)(Cc1ccccc1)c1cnc2ccccc2n1 | 89.3* | 2.5* | 0.1 | -19.1 | -148.9 | -8.8
COc1ccc(OC)c(C2C(C(=O)Nc3ccc(F)cc3)=C(C)Nc3nc(CCCO)nn32)c1 (stereo unspecified) | 6.6 | 1 | 0.9 | -10.5 | 0.9 | -1.0
Cc1cc(SC(C)C(=O)Nc2c(C)n(C)n(-c3ccccc3)c2=O)nc2ccccc12 (stereo unspecified) | 77.8* | 1 | 0.2 | · | -3.0 | ·
COc1ccc(N(Cc2ccccc2)C(=O)c2ccccc2[N+](=O)[O-])cc1 | 60.8* | 0.8 | 0.4 | 18.0 | 18.6 | -0.6
Cc1ccccc1C(=O)Oc1ccc(Sc2ccc(O)cc2)cc1 | 7.0 | 1.2 | 0.9 | 4.0 | -20.9 | -3.0
O=c1c(-c2nnc(SCc3ccc(Cl)cc3Cl)o2)cccn1Cc1ccccc1 | 75.8* | 0.3 | 0.2 | · | 65.6* | ·
COCCn1cc(C(=O)c2ccccc2OCC(=O)Nc2cc(C)on2)cc(C#N)c1=O | 31.6 | 0.6 | 0.7 | 0.2 | 42.0 | 2.0
COc1ccc(NC(C)=O)cc1NC(=O)CSc1nnc(-c2cccnc2)n1C | 4.4 | 1.1 | 1 | -25.1 | -9.5 | -0.8
CC(=O)n1cc(C(C[N+](=O)[O-])SCCN)c2ccccc21 (stereo unspecified) | 28.8 | 0.6 | 0.7 | · | 43.8 | ·
CSCC[C@@H](Nc1nc(-c2ccccc2)nc2c1oc1ccccc12)C(=O)O | 1.7 | 0.4 | 1 | 8.2 | 64.0* | 4.4
C=C(C)CSc1nc(N)cc(=O)[nH]1 | 4.0 | 1 | 1 | -4.2 | -1.3 | -1.6
CCC1CCCCN1CCCNC(=O)CNC(=O)Cn1ccc2ccccc2c1=O (stereo unspecified) | -7.5 | 1.2 | 1.1 | -2.3 | -17.7 | -2.5
CCOC(=O)C1CC=C(Cl)CC1C(=O)Nc1nccs1 (stereo unspecified) | 36.5 | 0.6 | 0.6 | 5.3 | 40.7 | -2.3
COc1cc(NC(=O)Cc2nn(C)c(=O)c3ccccc23)cc(OC)c1 | 34.7 | 0.1 | 0.7 | 29.9 | 86.1* | -5.0
O=C(CSc1nnc2sc3ccccc3n12)N1CCN(c2ccccc2)CC1 | 8.7 | 2.8* | 0.9 | -14.2 | -177.6 | 10.2
CCCN(CC1CC1)C(=O)COC(=O)c1[nH]c(C)c(C(=O)OCC)c1C | 60.5* | 0.6 | 0.4 | 2.7 | 44.3 | -3.2
COc1cccc(C(=O)Nc2ccc(NC(=O)C(C)(C)C)cn2)c1 | -3.0 | 1.1 | 1 | -12.1 | -12.8 | -3.9
CCc1nnc(NC(=O)C2CCN(c3cnccn3)CC2)s1 | 5.4 | 0.8 | 0.9 | -9.9 | 24.8 | -1.1
SMILES | CYP2C19 inhib | CYP2C9 activ | CYP2C19 act | CD11b adhes inh | CYP2C9 inhib | CD11b adhes enh
C=CCn1c(SCc2cccc(C#N)c2)nnc1-c1ccccc1O | 100.1* | 0.6 | 0 | 5.8 | 38.7 | 2.0
Cc1c(C(=O)N2CCOCC2)sc(NC(=O)c2ccc3c(c2)OCO3)c1C#N | -7.5 | 0.9 | 1.1 | 2.9 | 11.1 | 1.3
COc1ccc(C2C(C#N)=C(N)Oc3cc(C)[nH]c(=O)c32)c(OC)c1OC (stereo unspecified) | 1.8 | 0.9 | 1 | -1.8 | 9.5 | -4.1
O=C(CCNS(=O)(=O)c1cccc2nonc12)N1CCN(c2cccc(Cl)c2)CC1 | 68.2* | 0.8 | 0.3 | -10.4 | 15.4 | -4.8
CC(=O)c1cc(CC=C(C)C)c(O)cc1O | 32.1 | 0.2 | 0.7 | · | 79.8* | ·
Cc1ccc(NC(=O)C2CCCN(S(=O)(=O)c3ccc4c(c3)oc(=O)n4C)C2)nc1 (stereo unspecified) | 48.4 | 0.8 | 0.5 | 2.1 | 22.6 | 0.0
COc1ccccc1CNC(=O)N[C@@H](Cc1ccccc1)C(=O)O | 70.4* | 0.8 | 0.3 | -29.7 | 21.4 | -1.6
CCN(CCNC(=O)Cn1cc2c(n1)CCCC2)c1ccccc1 | 71.8* | 0.3 | 0.3 | -18.2 | 68.8* | 12.9
Cc1ccc(/C(O)=C2\C(=O)C(=O)N(c3cc(C)on3)C2c2cccc(Cl)c2)cc1 (stereo unspecified) | 7.9 | 0.6 | 0.9 | 12.2 | 39.4 | -1.8
Cc1cccc(N2CCN(C(=O)Cn3c(=O)[nH]c4ccsc4c3=O)CC2C)c1 (stereo unspecified) | 59.4* | 0.6 | 0.4 | -12.2 | 37.4 | 0.3
C=CCOc1cccc(C2C(C(=O)c3ccc(C)o3)=C(O)C(=O)N2CCN(C)C)c1 (stereo unspecified) | -4.5 | 1.1 | 1 | -9.7 | -6.9 | -1.3
Cc1ccc(C)n1-n1c(C)nc2scc(-c3ccccc3)c2c1=O | 72.3* | 0.3 | 0.3 | -16.3 | 73.9* | -2.2
CN(C)c1ccc(CNCCC2(O)CCOC(C)(C)C2)cc1 (stereo unspecified) | 53.4* | 1 | 0.5 | -16.4 | 4.5 | -4.0
O=C(CNS(=O)(=O)/C=C/c1ccccc1)OCC(=O)N1CCC(Cc2ccccc2)CC1 | 24.2 | 0.5 | 0.8 | 9.1 | 51.5* | -2.7
COc1ccc(NC(=S)N2CCNC(=O)C2CC(=O)Nc2ccc(C)cc2)cc1 (stereo unspecified) | · | · | · | -3.7 | · | -4.0
CC1=CC(C)(C)N(S(=O)(=O)c2ccc(C)cc2)c2ccc(C)cc21 | 38.1 | 0.6 | 0.6 | 76.5* | 39.6 | -5.4
CCOC(=O)N1CCN(C(=O)c2ccc(N(C)S(C)(=O)=O)cc2)CC1 | -5.4 | 1 | 1.1 | -5.2 | -4.4 | 8.1
COc1ccc(CNC(=O)CN(c2cc(C)cc(C)c2)S(=O)(=O)c2c(C)noc2C)cc1 | 36.6 | 0.8 | 0.6 | -18.8 | 22.7 | -0.5
COc1ccc(S(=O)(=O)Nc2ccc(Cl)cn2)c(C)c1C | 38.6 | 0.5 | 0.6 | -40.6 | 53.3* | 2.8
